Assay results as given in PubChem BioAssay (NCI).
About 79,000 compounds went through this panel and 15% of them were active in at least one assay; those are over-represented in the sample as a whole. The source made the active and inactive calls. No stated cut-off is given here; in the data, active means growth inhibition above about 70%; inactive means the rest.

Tests used:
[1] = NCI Yeast Anticancer Drug Screen. Data for the rad50 strain (AID 155);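 further: 0% = growth of vehicle-only cultures of the same strain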; conditions: S. cerevisiae rad50 strain growth inhibition; at 50.0 µM; hits give high values
Method in brief: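 DNA repair mutant yeast, compound exposure, growth read-out; inhibition is taken relative to vehicle.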

[2] = NCI Yeast Anticancer Drug Screen. Data for the mec2-1 strain (AID 157); conditions: S. cerevisiae mec2-1 strain, at 50.0 µM, hits give high values
Method in brief: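 Strain: mec2-1 (DNA repair/cell cycle alteration). Compound exposure, then growth measured; inhibition expressed relative to vehicle.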

[3] = NCI Yeast Anticancer Drug Screen. Data for the sgs1 mgt1 strain (AID 161);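 further: 0% = growth of cultures given vehicle only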; conditions: S. cerevisiae sgs1 mgt1 strain, at 50.0 µM, hits give high values
Method in brief: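 Inhibition of yeast growth, normalised to vehicle-treated controls, is reported for a strain bearing genetic alterations in DNA damage repair.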

[4] = NCI Yeast Anticancer Drug Screen. Data for the cln2 rad14 strain (AID 165);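 further: 0% = growth equal to vehicle treated cultures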; conditions: S. cerevisiae cln2 rad14 strain, at 50.0 µM, hits give high values
Method in brief: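 Compounds are applied to the cln2 rad14 yeast strain, and growth is then compared with that of vehicle-treated cultures to give inhibition.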

[5] = NCI Yeast Anticancer Drug Screen. Data for the bub3 strain (AID 167); conditions: S. cerevisiae bub3 mutant strain, at 50.0 µM, hits give high values
Method in brief: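 In this screen, a yeast mutant lacking normal mitotic checkpoint function is challenged with compound. Relative growth versus vehicle gives the inhibition value.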

[6] = NCI Yeast Anticancer Drug Screen. Data for the mlh1 rad18 strain (AID 175); conditions: S. cerevisiae mlh1 rad18 strain growth inhibition; at 50.0 µM; hits give high values
Method in brief: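 Read-out is yeast growth inhibition, calculated against vehicle-only controls. The compound was applied to a strain engineered with DNA damage repair alterations.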

Measured: growth inhibition

COC(C)CCOC(=O)COc1ccccc1 (stereo not given)
inactive: [1] 17.8% | [2] -10% | [3] 8.35% | [4] -11.3% | [5] 13.8% | [6] 8.3%

COc1ccc(C2c3cc4c(cc3OC(C)(OC)C2C)OCO4)c(OC)c1 (stereo not given)
inactive: [1] 5.25% | [2] 26.2% | [3] 32.6% | [4] -47.2% | [5] -5.85% | [6] 21%

CCCC(=O)/C=C\c1ccccc1
inactive: [1] 21.6% | [2] -3.7% | [3] 6.55% | [4] -61.9% | [5] 3.2% | [6] -10.7%

O=C(O)C1C(C2c3ccc(O)cc3Oc3cc(O)ccc32)C2(Cl)C(Cl)=C(Cl)C1(Cl)C2(Cl)Cl (stereo not given)
active: [1] 95.3% | [2] 94.4% | [3] 96.8% | [5] 81.6% | [6] 95.3%
inactive: [4] 69.2%

O=C(CCc1ccc(O)c(O)c1)NCCc1cc(OCc2ccccc2)cc(OCc2ccccc2)c1
active: [1] 83.9% | [2] 88.4% | [3] 83.2% | [4] 87.5% | [5] 82.2% | [6] 73.1%

OC(Cc1ccccc1)CN1CCN(c2ccccc2)CC1 (stereo not given)
inactive: [1] 10.4% | [2] 4% | [3] 8% | [4] 17.1% | [5] 8.05% | [6] 4.05%

O=C1CCCc2c(O)ccc(O)c21
inactive: [1] 5.2% | [2] 2.8% | [3] -2.6% | [4] 11.4% | [5] 8.15% | [6] 28.4%

CC(=O)NNc1nc(C)c(C(/C=C/c2ccc(Cl)cc2)=N\NS(=O)(=O)c2ccc(C)cc2)s1
inactive: [1] 26.1% | [2] 2.9% | [3] 19.6% | [4] 23.2% | [5] 23.6% | [6] 9.45%

Cc1ccc(C(=N)c2ccccc2Cc2ccccc2)cc1
inactive: [1] -14.4% | [2] -10.7% | [3] -12.8% | [4] 2.75% | [5] 3.9% | [6] -20.3%

O=c1oc2ccc3ccccc3c2c(-c2ccc(O)cc2)c1-c1ccccc1
active: [1] 98.7% | [2] 98.5% | [3] 98.9% | [4] 97.2% | [5] 98.2% | [6] 98.7%

CC(=O)/C(N=Nc1ccccc1SCCC#N)=C(\C)O
inactive: [1] 12.2% | [2] -2.55% | [3] -8.1% | [4] -28.6% | [5] 9.15% | [6] 1.5%

CC(C)(O)/C1=C/C=C/CCCCCCCCCC1
inactive: [1] 13.8% | [2] 14.9% | [3] 50.1% | [4] 5.75% | [5] 14.8% | [6] 16.9%

C(=N\OCc1ccccc1)/c1ncccc1C1OCCO1
inactive: [1] -10.6% | [2] -23.1% | [3] -0.5% | [4] 20.2% | [5] -5.8% | [6] -8.75%

COc1cc(C2CC=CCC2C(=O)O)cc(OC)c1OC (stereo not given)
inactive: [1] -13.6% | [2] 2.4% | [3] -0.65% | [4] 7.95% | [5] -0.25% | [6] 0.9%

CCN(Cc1ccccc1)C(=O)Nc1c(Cl)cccc1Cl
inactive: [1] -13.5% | [2] -30.1% | [3] 1.35% | [4] -1.5% | [5] -9.85% | [6] -4.05%

CCCCC(C=O)(CC)CCC#N (stereo not given)
inactive: [1] 45.1% | [2] -2.55% | [3] 46.3% | [4] -17.9% | [5] -16.1% | [6] 42.2%

O=C(O)COCC(=O)N(CCOCCN(Cc1ccccc1)C(=O)COCC(=O)O)Cc1ccccc1
inactive: [1] -18.4% | [2] 0.75% | [3] 7.25% | [4] 26.6% | [5] 0.7% | [6] 4.1%

C=C(C)C(O)C(O)c1c(OC)ccc2ccc(=O)oc12 (stereo not given)
inactive: [1] -3.65% | [2] -4.25% | [3] -50.7% | [4] 14.1% | [5] -5.55% | [6] -4.4%

C/C(=N/N=C(N)N)c1cnn(C(=N)N)c1C
inactive: [1] 15.3% | [2] 13.3% | [3] 18.2% | [4] 19.4% | [5] 20.9% | [6] 28.4%

O=C1OC(c2ccc([N+](=O)[O-])cc2)=N/C1=C\c1cc(Br)ccc1O
inactive: [1] 52.8% | [2] 28.5% | [3] 49.7% | [4] 64.3% | [5] 50.4% | [6] 35%

O=NN(CCCl)C(=O)NC1CCC(CC2CCC(NC(=O)N(CCCl)N=O)CC2)CC1 (stereo not given)
inactive: [1] 24.9% | [2] 5.6% | [3] 8.05% | [4] 29.5% | [5] -6.45% | [6] 10.6%

CCOc1ccccc1NC(=O)CC(C)=O
inactive: [1] 14.3% | [2] 20.6% | [3] 22.2% | [4] 1.9% | [5] 33.3% | [6] 10.4%

O=[N+]([O-])c1cc(S(=O)(=O)O)cc(S(=O)(=O)O)c1O
inactive: [1] 12.6% | [2] 2.6% | [3] 13.2% | [4] 19.6% | [5] 16.5% | [6] 18.1%

O=C(O)/C=C(\CC(=O)O)C(=O)O
inactive: [1] 12.8% | [2] 11.9% | [3] -21.9% | [4] 8.15% | [5] -21.1% | [6] 1.15%

Nc1ncnc(N)c1NC(=O)CCCc1ccccc1
inactive: [1] 5.85% | [2] 18.6% | [3] -2.95% | [4] 1% | [5] 33.5% | [6] 15.9%

CCN(CC)CCOC(=O)c1ccc(NC(=O)Nc2ccccc2[N+](=O)[O-])cc1
inactive: [1] 19.4% | [2] 5.5% | [3] 19.1% | [4] 16.6% | [5] 15.6% | [6] 14.8%

CCOC(=O)/C(C#N)=C/c1c(-c2ccccc2)nn2ccccc12
inactive: [1] 42.6% | [2] 26.6% | [3] 28.1% | [4] -2.4% | [5] -7.7% | [6] 20.6%

NCCCNC/C=C/CNCCCN
inactive: [1] 25.8% | [2] -0.5% | [3] 2.7% | [4] 11.2% | [5] -0.8% | [6] -2.45%

COc1ccc(NC(=O)C(F)(F)F)cc1
inactive: [1] 9.3% | [2] 3.85% | [3] 10.4% | [4] -2.2% | [5] 0.55% | [6] 1.75%

O=C(Cl)Cc1ccccc1[N+](=O)[O-]
inactive: [1] 14.5% | [2] 14.6% | [3] 12.4% | [4] 6.55% | [5] -20.4% | [6] 12.9%

O=C1OC(=O)c2ccc([N+](=O)[O-])c3c(C(=O)O)ccc1c23
inactive: [1] 5.1% | [2] -19.2% | [3] -22.9% | [4] -1.65% | [5] 2.55% | [6] 2.85%

NC(=O)C(=CNc1nc(-c2ccc(Cl)c(Cl)c2)cs1)C(N)=O
inactive: [1] -53.9% | [2] -45.1% | [3] -29.4% | [4] -17.2% | [5] -6.5% | [6] -8.25%

COC(=O)c1ccc2cc1Nc1c(C#N)cnc(=S)n1-2
inactive: [1] -2.3% | [2] 13.4% | [3] 11.2% | [4] 23.1% | [5] 14.5% | [6] 18.1%

Nc1nnc(-c2cccc(-c3nnc(N)o3)c2)o1
inactive: [1] -13.5% | [2] -24.6% | [3] -9.8% | [4] -41.4% | [5] -6.5% | [6] -15.1%

CN=NN(C)C(=O)NC
inactive: [1] -11.9% | [2] 0.7% | [3] 10.1% | [4] -13% | [5] -25% | [6] 30.4%

COc1c(OC(C)=O)c(OC(C)=O)cc2c1-c1ccc(OC)c(=O)cc1C(NC(C)=O)CC2 (stereo not given)
inactive: [1] 1.65% | [2] -1.35% | [3] 15.8% | [4] 1.35% | [5] -33.3% | [6] 8.35%

NC(=O)C(=CNC(=S)Nc1ccc(S(=O)(=O)Nc2ccccn2)cc1)C(N)=O
inactive: [1] -31.8% | [2] -8.3% | [3] 22.3% | [4] -4.1% | [5] 11.3% | [6] -26.8%

Cn1c2ccccc2c2nn3cnnc3nc21
inactive: [1] 18.1% | [2] 41.3% | [3] -3.3% | [4] 25.5% | [5] 22.1% | [6] -1.95%

C=CCc1ccc(OC(=O)Nc2cccc(OC)c2)c(OC)c1
inactive: [4] -7.45% | [5] 53.9% | [6] 68.8%
active: [1] 74.5% | [2] 86.8% | [3] 73.9%

Cc1cc(S(=O)(=O)Nc2nnc3cc(C(F)(F)F)cc(C)n23)c(S)cc1Cl
inactive: [1] -19.6% | [2] -26.8% | [3] -38.1% | [4] -15.8% | [5] -19.9% | [6] -14.2%
